# Measurements: PubChem BioAssay (NCI)
# About 83,000 compounds went through this panel and 20% of them were active in at least one assay; those are over-represented in the sample as a whole.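 Cells were grown in 96-well plates and exposed to the test compound at a single concentration for 48 hours; results are reported as percent growth, with values below 10 considered active.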 Unmarked numbers belong to inactive results. The source made the active and inactive calls.
# Experiments:
# Assay in all cases: NCI-60 one-dose screen, 48 h (100 = growth as untreated, 0 = no growth, -100 = all killed)
# Conditions in all cases: 10 µM
# BT-549 breast = tested on: BT-549 breast
# MDA-MB-435 melanoma = tested on: MDA-MB-435 melanoma
# SW-620 colon = tested on: SW-620 colon
# MCF7 breast = tested on: MCF7 breast
# HCT-116 colon = tested on: HCT-116 colon
# HCC-2998 colon = tested on: HCC-2998 colon
# KM12 colon = tested on: KM12 colon
SMILES,growth (BT-549 breast),growth (MDA-MB-435 melanoma),growth (SW-620 colon),growth (MCF7 breast),growth (HCT-116 colon),growth (HCC-2998 colon),growth (KM12 colon)
COc1ccc2c(c1)O/C(=C\c1ccc([N+](=O)[O-])o1)C2=O,-50% (active),-72.5% (active),-53.8% (active),2.06% (active),-39% (active),-26.8% (active),-11.5% (active)
COc1ccc(-c2nc3sc(-c4ccccc4)c(-c4ccccc4)n3c2/C=C/C(=O)c2ccccn2)cc1,85.5%,90.6%,91%,62%,67.2%,90.9%,83.6%
Cc1ccc(S(=O)(=O)OCCN(CCOS(=O)(=O)c2ccc(C)cc2)c2c[nH]c(=O)[nH]c2=O)cc1,112%,103%,110%,99.2%,108%,128%,116%
COc1cc2cc3c(nc2cc1OC)CCN3Cc1ccc(NC(=O)Nc2cc(C(F)(F)F)cc(C(F)(F)F)c2)cc1,106%,76.4%,88.3%,49.3%,66.7%,83.4%,68.6%
CCOCCOCCOCCOCCOCCOCCOCCOCCOCCO (tested in a mixture with another compound),-52.7% (active),19.4%,18.6%,3.56% (active),3.57% (active),9.05% (active),-18.3% (active)
O=C(Nc1cccc(-n2cc(-c3ccncc3)c(-c3ccc(O)c(Cl)c3)n2)c1)Nc1ccc(Cl)c(Cl)c1,1.9% (active),-16.7% (active),6.85% (active),-0.812% (active),1.72% (active),20.5%,0.41% (active)
Cc1cccc(C)c1NC(=O)c1sc2nc3c(cc2c1N)C(=O)CCC3,90.7%,13%,72.2%,54.6%,90.6%,72.5%,56.3%
Cc1cc(Cl)nc(N(CCCNc2ccnc3cc(Cl)ccc23)Cc2cccs2)n1,24.7%,3.55% (active),11.8%,10.7%,3.08% (active),0.165% (active),12.8%
Cc1cccc(NC2=C(C#N)C(=O)NC3(CCCC3)S2)c1,102%,101%,103%,89.8%,105%,95.8%,104%
O=C1Nc2ccc(Cl)cc2/C1=C\c1c(-c2ccc(Cl)cc2)nc2sc(C3CC3)nn12,65.3%,77%,80.8%,60.7%,41.4%,83.7%,82.7%
O=C(CC(C(=O)c1ccccc1)N1CCOCC1)c1ccccc1 (configuration not stated),99.6%,107%,60.8%,43.4%,77.3%,104%,105%
CN(Cc1ccccc1)Cc1ccc([N+](=O)[O-])cc1I,87.7%,102%,89%,91.6%,84%,106%,93.2%
Cc1ccc(NC(=O)Nc2nc3ccccc3s2)cc1NC(=O)Nc1nc2ccccc2s1,104%,97.1%,102%,64.6%,84.9%,93.4%,88.2%
CN(C)CCN=c1nc2c(c(N)n1-c1ccccc1)c(=S)n(-c1ccccc1)c(=S)n2-c1ccccc1,4.45% (active),-64.5% (active),-59.1% (active),17.9%,-22.1% (active),-39.6% (active),0.204% (active)
COc1ccc(OC)c2c1C(=O)CC2C (configuration not stated),120%,102%,105%,99.6%,111%,113%,103%
Cc1cc(=O)n2nnc3c4ccccc4ccc3n12,72.8%,104%,-62% (active),45%,8.71% (active),105%,91.2%
